TRPML1 agonist: agonists of human TRPML1 channel; Q9GZU1; TRPML1-expressing cells, Ca2+ dye fluorescence, FDSS; activation, % (concentration not given with the values); hit rate 0.12% among 410,000; in the data active = activation above about 50%; inconclusive = mostly about 30% to 49%; also: 0% is about no effect
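Tet-induced TRPML1-DL cells, 1,500 per well, cultured overnight, were loaded with a no-wash Ca2+ dye for 45–90 min. Calcium fluorescence was recorded on the FDSS for 110 s after compound addition, before the EC80 agonist (4 uM 54-4) was added.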
GRP78 ERSR act: induces the endoplasmic reticulum stress response in human glioma cells; AID 602332; U87-MG GRP78 promoter luciferase reporter, 16 h; Potency, µM, without a hit: top-dose activation, most hits filed as activators; hit rate 0.02% among 420,000; active = well fitted activation curve with a large enough effect; inconclusive = small, poorly fitted or top-dose-only effect; inactive = no such curve, though single readings can be large or run the other way; also: potency is read from the fitted curve at half-maximal effect; series mostly up to about 76 µM; % of control where 0% means no effect; nearly all actives have a fitted effect of over 35% in size
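Stably transfected U87-MG human glioma cells carrying a GRP78-based luminescent sensor were seeded at 1000 cells/well, pin-dosed with compounds and incubated 16 h. Luciferase reagent was then added, and end-point luminescence was read after 10 min at room temperature.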
TRPML1 blocker: inhibitors of human TRPML1 channel; Q9GZU1; hit rate 0.02% among 390,000; activity change, negative = inhibition, % (test concentration not listed); TRPML1-inducible cells, Ca2+ dye fluorescence, FDSS; active compounds read low; inhibition of EC80 agonist-evoked calcium signal; in the data active = activity change below about -50%; inconclusive = between about -30% and that limit;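 also: stimulus is agonist 54-4 at its EC80 concentration; % is scaled to controls: 0 for no effect and ±100 for the full control effect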
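Tet-induced TRPML1-DL cells loaded with Ca8 no-wash calcium dye were read kinetically on FDSS. Compound addition was followed by EC80 agonist 54-4 (4 uM final); inhibition was read over 110 s.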
KCNH2 WT inh: inhibitors of human wildtype KCNH2 potassium channel | AID 720551 | activity change, % at 1.84 µM | U2OS, BacMam KCNH2, thallium flux FluxOr; active compounds read low | hit rate 0.37% among 340,000;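 active = maximum activity change below -70%; inconclusive = maximum activity change between -70% and -50%; inactive = maximum activity change above -50%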; also: % is scaled to controls: 0 for no effect and ±100 for the full control effect
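U2OS cells transduced with wild-type KCNH2 virus are loaded with FluxOr dye for 45 min, and thallium flux is measured in kinetic reads before and after stimulation buffer. Rate constants are normalized to DMSO controls.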
PTAP TSG101 blk: blocks PTAP/TSG101 interaction to inhibit HIV-1 budding; Fluorescence polarization, FITC-PTAP peptide / Tsg101 binding; Q99816; Potency, µM (top dose mostly 115 µM), inactives show at the highest dose activity change, negative = inhibition, usual class: inhibitors; 340,000 tested, under 10 active; AID 493005; active = well fitted inhibition curve with a large enough effect in the main read-out, with a control signal flat, not every such curve was filed as active; inconclusive = small, poorly fitted or top-dose-only effect, or effect the other way, or a change in a side signal; inactive = no such curve, though single readings can be large or run the other way; also: potency is read from the fitted curve at half-maximal effect; % of control where 0% means no effect
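Fluorescence polarization binding of Tsg101 binding domain (10 uM final) to FITC-labeled PTAP peptide (50 nM final) in HEPES pH 7.5 buffer with NaCl, Tween 20, EDTA, TCEP. Compounds added before peptide; binding 20 min at RT.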
KCNH2 3.1 block: blocks the human KCNH2 3.1 channel isoform | U2OS KCNH2 3.1, thallium flux FluxOr; active compounds read low | activity change, % (tested at about 1.8 µM) | hit rate 0.95% among 340,000 | AID 720553;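 active = maximum activity change below -70%; inconclusive = maximum activity change from -70% to -50%; inactive = maximum activity change above -50%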;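 also: thallium influx rate constant from kinetic fluorescence after stimulation buffer; % is scaled to controls: 0 for no effect and ±100 for the full control effect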
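Thallium flux read-out: FluxOr dye with Red40 quencher in HBSS/HEPES, 45 min at RT. Rate constants from kinetic reads were normalized to positive and negative DMSO controls. Cells: U2OS virally expressing the 3.1 isoform.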
Active calls of the source: *; ? = inconclusive; . = not tested or not shown. Hits are enriched below; roughly 1% of the tested compounds scored in any of these assays.

SMILES | TRPML1 agonist | GRP78 ERSR act | TRPML1 blocker | KCNH2 WT inh | PTAP TSG101 blk | KCNH2 3.1 block
Cc1ccc(CNc2nc(CN3CCSCC3)nc3ccccc23)o1 | . | 0% | . | . | . | .
Cc1cc(C(=O)Nc2ccccc2-c2nc(CNC(=O)c3ccc(F)cc3F)c(C)o2)c(C)o1 | . | 1% | . | . | . | .
Cc1cccc(CSCC(=O)N2CCN(S(=O)(=O)c3ccccc3C#N)CC2)c1 | -1 | -3% | 0 | -238* | . | 8
COc1cccc(-c2nc3cc(SC)ccc3cc2CN(C(=O)c2csc(C)n2)C2CC2)c1 | . | -7% | . | . | . | .
CC(C)(C)c1ccc(C(=O)N2CCC3(CC2)CC3C(=O)NCCc2ccccn2)cc1 (stereo not drawn) | . | -3% | . | . | . | .
CCC1(C2CCN(C(=O)c3cc(C)cc(C)c3)CC2)NC(=O)N(CCc2scnc2C)C1=O (stereo not drawn) | . | -4% | . | . | . | .
COc1ccc(C2CC(c3ccc(Br)cc3)=NN2C(=O)CN2CCCC2)cc1 (stereo not drawn) | 1 | -5% | 30 | 27 | 0% | -83*
CCCN1CCC(N2CCN(c3ccc([N+](=O)[O-])cc3)CC2)CC1 | . | 0% | . | -42 | -7% | -79*
O=C(CN1CCCCCC1)NC(c1ccccc1)c1ccccc1 | 1 | 0% | 5 | 17 | -6% | -82*
COC(=O)c1cccc(C(=O)N2CCc3c(cnc(C)c3CNC(=O)/C=C/c3cccs3)C2)c1 | . | -2% | . | . | . | .
Cc1cccc(-n2ncc(C(=O)N3CCN(C4CCCCC4)CC3)c2C2CCN(C(=O)OC(C)(C)C)CC2)c1 | 91* | -2% | ? | . | . | .
Cc1ccccc1C(=O)N1CCc2c(cnc(C)c2CNC(=O)c2ccc3c(c2)OCO3)C1 | . | -4% | . | . | . | .
O=C(CCCNC(=O)/C(=C/c1ccc(F)cc1)NC(=O)c1ccccc1)OCc1ccccc1 | 1 | -1% | 10 | -138* | -3% | -1
COc1ccc(CCCNC(=O)C2CCC(=O)N(CC3CCCCC3)C2)cc1 (stereo not drawn) | 1 | -6% | 81 | -173* | -4% | -168*
O=C(c1ccc2c(c1)OCO2)C1CCCN(Cc2cccc(C(F)(F)F)c2)C1 (stereo not drawn) | 2 | -3% | 13 | 26 | -3% | -10
CN1CCN(CC(O)COC(c2ccc(Cl)cc2)c2ccc(Cl)cc2)CC1 (stereo not drawn) | 6 | -3% | 2 | 9 | -8% | -94*
COc1cccc(CNC(=O)c2cnn(-c3ncc4c(n3)-c3ccccc3CCC4)c2C)c1OC | . | 0% | . | . | . | .
O=C(c1ccc(-c2ccc(Cl)cc2)o1)N1CCN(c2ccc([N+](=O)[O-])cc2Cl)CC1 | 0 | -4% | 30 | -5 | -7% | -83*
Cc1cccc(Nc2nc(N)nc(CN3CCN(Cc4ccc5c(c4)OCO5)CC3)n2)c1 | -1 | -3% | 29 | -26 | -8% | -110*
COCc1c(C(=O)N2CCN(C3CCCC3)CC2)cnn1-c1nccc(-c2cccs2)n1 | . | 3% | . | . | . | .
COc1cc2nc(N3CCCCC3)nc(NC3CCN(C)CC3)c2cc1OC | 0 | . | . | . | . | .
COC(=O)c1c(OCCN2CCCCC2)cc(=O)n2c1CCN(Cc1cccc3nccnc13)CC2 | . | -1% | . | . | . | .
COc1ccc(-c2cc(C(=O)Nc3ccc(C(N)=O)cc3)c3ccccc3n2)cc1OC | 0 | ? | 7 | 3 | 1% | 0
Cc1ccc(NCc2nnc(SCc3ccc(C#N)cc3)n2Cc2ccco2)c(C)c1 | 2 | -3% | 5 | -97* | -2% | ?
COc1cc(CN(C2CCCCC2C)S(=O)(=O)c2ccc(S(=O)(=O)NC3CC3)cc2)cc(OC)c1OC (stereo not drawn) | 5 | -5% | -1 | -2 | -2% | 1
SMILES | TRPML1 agonist | GRP78 ERSR act | TRPML1 blocker | KCNH2 WT inh | PTAP TSG101 blk | KCNH2 3.1 block
COCCn1c(SCC(=O)Nc2ccc(Cl)c(S(=O)(=O)N(C)C)c2)nc2ccccc21 | 3 | -8% | 7 | -118* | -10% | 4
CNc1oc(-c2ccccc2)nc1C#N | 0 | 0% | 20 | -3 | -7% | -81*
Cc1ccc(N(C(C)C(=O)Nc2cc(Cl)ccc2Oc2ccccc2)S(C)(=O)=O)cc1 (stereo not drawn) | 3 | 0% | 67 | 5 | -4% | -72*
C[C@@H]1CN(Cc2ccc3c(c2)CN(C(=O)CN2CCOc4ccccc4C2)CCO3)C[C@H](C)O1 | . | -2% | . | . | . | .
CCOc1ccc(CN(CCO)CCO)cc1[N+](=O)[O-] | 1 | -1% | -18 | 9 | -1% | -76*
O=C1CC(c2ccco2)CC2=C1C1c3ccccc3C(=O)N1c1ccccc1N2 (stereo not drawn) | -1 | 28µM* | 3 | -20 | -6% | 1
Fc1cnc(N/N=C/c2ccc(-c3ccc(Br)cc3)o2)nc1N1CCOCC1 | 0 | -3% | 1 | -2 | 0% | -31
CSCc1nc2scc(-c3ccccc3)c2c(=O)[nH]1 | -1 | 0% | -1 | 1 | -4% | -92*
Cc1ccc(-c2ccnc(-n3ncc(C(=O)N4CCCCC4c4cccnc4)c3C3CC3)n2)o1 (stereo not drawn) | . | -6% | . | . | . | .
O=C(NC(=S)N(CCc1ccccc1)CCc1ccccc1)c1ccco1 | 0 | -2% | -3 | -123* | -2% | 14
COc1cc2c(cc1OC)C(c1ccc(Br)cc1)CC(=O)N2 (stereo not drawn) | 1 | -3% | -3 | -126* | 0% | 2
O=C(CCc1c[nH]c2ccccc12)OCC(=O)N1CCN(S(=O)(=O)c2ccccc2)CC1 | 0 | -5% | 1 | -101* | -1% | -17
COc1ccc(CNC(=O)c2cnn(-c3ncc4c(n3)-c3ccccc3CC4)c2C)cc1OC | . | 5% | . | . | . | .
CN1CCN(S(=O)(=O)c2ccccc2)C(c2ccccc2)C1 (stereo not drawn) | 3 | -2% | -16 | -5 | -2% | 3
CCOC(=O)C1(Cc2cccc(OC)c2)CCN(Cc2ccc(C)s2)CC1 | 4 | 1% | 54 | ? | -4% | -76*
CC(C)Cc1nn2c(=O)cc(COC(=O)c3ccccc3NC(=O)c3ccccc3)nc2s1 | 0 | 2% | -56* | . | . | .
N#CC(C#N)=C1C=CC=CN1/C(=C\c1ccco1)C(=O)c1ccc(-c2ccccc2)cc1 | 1 | -15% | -14 | -8 | -1% | -85*
CCOc1ccc(CN2CCOc3ccc(C(O)c4cccnc4)cc3C2)cc1 (stereo not drawn) | . | -4% | . | . | . | .
CCCCCCCCCCOC(=O)Cn1c(COc2ccccc2)[n+](C)c2ccccc21 | 0 | -13% | 11 | -47 | -1% | 3
CC1CCN(S(=O)(=O)c2ccc(C(=O)NCc3cccnc3)cc2)CC1 | -1 | -5% | -10 | -263* | 0% | 3
